Test [1] can be described thus: qHTS Assay for Lipid Storage Modulators (AID 1519; calls by dose curve; as to activity change, negative = inhibition: % is scaled to controls: 0 for no effect and ±100 for the full control effect). The settings on record: Drosophila S3 cells, BODIPY lipid droplet/cell ratio, laser cytometry, cells loaded with oleic acid. The gist of the method:
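Cells seeded at 5,000 per well were treated with compounds over a concentration series and loaded with oleic acid (400 uM, as added). Lipid droplet fluorescence (488 nm excitation, 500-530 nm channel) was read by laser-scanning cytometry and normalized to 20 uM Triacsin C.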

The target of test [2] is DNA repair nuclease/redox regulator APEX1 (Homo sapiens) (UniProt P27695). As to the kind of experiment: qHTS Validation Assay for Inhibitors of the Human Apurinic/apyrimidinic Endonuclease 1 (APE1) (AID 1705;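 also: TAMRA fluorescence gain over two minutes as APE1 cuts a quenched THF abasic duplex; % is scaled to controls: 0 for no effect and ±100 for the full control effect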). The settings on record: purified APE1 endonuclease activity, fluorescence, titration; series mostly up to 57.1 µM. The gist of the method: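 Activity read as rising fluorescence (598 nm emission, 525 nm excitation) from incision of a TAMRA/BHQ-2 duplex carrying a THF abasic site (50 nM). Compound and enzyme sat 15 min at RT before substrate start; signal change between first and third 60-s reads.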

Test [3] in a line: Counterscreen for APE1 Inhibitors: Fluorescent Dye Displacement Validation Assay (AID 1707).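 Also: plate controls were ThO with dsDNA and no compound for no effect and ThO without dsDNA for full effect.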 The settings on record: fluorescent dye displacement from DNA; series mostly up to 57.1 µM. The gist of the method:
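Assay buffer: Tris-HCl pH7.5 with 50mM NaCl, 2 mM MgCl2, 0.01% Tween-20. Dye 250 nM, duplex 50 nM final. Readout: decrease in ThO endpoint fluorescence, 480 nm excitation, 540 nm emission.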
A general note: Counterscreens check selectivity or assay interference.

Test [4] can be described thus: qHTS for differential inhibitors of proliferation of Plasmodium falciparum line 7G8 (AID 1815).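 Also: parasite growth measured after three days of incubation.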 Also: potency is read from the fitted curve at half-maximal effect.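 As to activity change, negative = inhibition: plate controls were vehicle wells for no effect and reference inhibitor wells for full effect.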 The note with it: Plasmodium falciparum 7G8 proliferation inhibition; series mostly up to 28.7 µM. For orientation: In qHTS, concentration-response curves come from the screen itself.
A short description of test [5]: qHTS for differential inhibitors of proliferation of Plasmodium falciparum line GB4 (AID 1816).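 Also: parasite growth measured after 72 h incubation.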 Also: potency is read from the fitted curve at half-maximal effect.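 As to activity change, negative = inhibition: 0% = vehicle DMSO and -100% = reference inhibitor.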 The settings on record: Potency: Plasmodium falciparum GB4 proliferation inhibition; series mostly up to 28.7 µM.
Test [6] is described as follows: qHTS for differential inhibitors of proliferation of Plasmodium falciparum line 3D7 (AID 1876). Also: potency is read from the fitted curve at half-maximal effect. The settings on record: P. falciparum 3D7 proliferation inhibition; series mostly up to 28.7 µM.
A short description of test [7]: qHTS for differential inhibitors of proliferation of Plasmodium falciparum line D10 (AID 1877).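 Also: parasites grown with compound for 72 h before DNA staining.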 Also: potency is read from the fitted curve at half-maximal effect.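 As to activity change, negative = inhibition: plate controls were vehicle wells for no effect and reference inhibitor wells for full effect.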 The note with it: series mostly up to 28.7 µM.
A short description of test [8]: qHTS for differential inhibitors of proliferation of Plasmodium falciparum line W2 (AID 1883).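 Also: parasites grown with compound for 72 h before lysis and staining.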 Also: potency is read from the fitted curve at half-maximal effect.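 As to activity change, negative = inhibition: 0% = vehicle wells and -100% = control inhibitor wells.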 The note with it: Potency: Plasmodium falciparum W2 proliferation inhibition; series mostly up to 28.7 µM.
Test [9] is described as follows: qHTS for differential inhibitors of proliferation of Plasmodium falciparum line HB3 (AID 1886).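 Also: parasites grown with compound for 72 h before SYBR Green readout.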 Also: potency is read from the fitted curve at half-maximal effect.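 As to activity change, negative = inhibition: plate controls were vehicle for no effect and reference inhibitor for full effect.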 The note with it: Potency: Plasmodium falciparum HB3 proliferation inhibition; series mostly up to 28.7 µM.
Test [10] addresses Ferritin light chain (Equus caballus) (UniProt P02791). As to the kind of experiment: qHTS Validation Assay for Identification of Novel General Anesthetics (AID 2323). Also: % is scaled to controls: 0 for no effect and ±100 for the full control effect. The settings on record: horse apoferritin, anesthetic-site fluorescent probe displacement; series mostly up to 76.9 µM. The gist of the method:
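Competitive displacement of the profluorescent anesthetic 1-AMA (50% saturated, PBS) from 10 uM apoferritin, 10 min, room temperature. Activity is normalized 380/535 nm fluorescence; concentration-response fitted with a four-parameter Hill equation.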

The target of test [11] is ATP-dependent DNA helicase Q1 (Homo sapiens) (UniProt P46063). The test is described as follows: qHTS Validation Assay for Inhibitors of RecQ-Like Dna Helicase 1 (RECQ1) (AID 2353).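 Also: plate controls were DMSO vehicle for no effect and enzyme-free control for full effect.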 The note with it: recombinant RECQ1 helicase DNA unwinding assay; series mostly up to 25.6 µM. The gist of the method: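 50 nM RECQ1T1 preincubated 15 min with compound in Tris pH 8.0 buffer with MgCl2, DTT, Tween-20 and 2.5 ug/ml poly(dI-dC); started with 200 nM TAMRA/BHQ-2 forked duplex and 2 mM ATP. Unwinding read as fluorescence (525/598 nm), two reads 2 h apart.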

Test [12] addresses Alpha-galactosidase A (Homo sapiens) (UniProt P06280). The test is described as follows: Counterscreen for Glucocerebrosidase Inhibitors: qHTS Assay for Human alpha-Galactosidase at pH 4.5 (AID 992). Also: 0% is about no effect. The note with it: purified enzyme, fluorogenic substrate; series mostly up to 76.9 µM. The gist of the method:
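Concentration-response curves (0.7 nM to 77 uM final) were modeled with the Hill equation to give AC50. Reactions: 2 nM enzyme, 80 uM fluorogenic alpha-galactoside, pH 4.5 citric acid buffer, 20 min, room temperature.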

The target in test [13] is alpha-glucosidase (Oryza sativa, rice) (UniProt Q653V4). The test is described as follows: Counterscreen for Glucocerebrosidase Inhibitors: qHTS Assay for Rice alpha-Glucosidase at pH 5.0 (AID 997).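 Also: 0% = full activity with enzyme and -100% = basal without enzyme.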 The settings on record: rice alpha-glucosidase enzyme activity; series mostly up to 76.9 µM. The gist of the method: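 Rice alpha-glucosidase (4 nM final) with 400 uM 4-methylumbelliferyl-alpha-D-glucopyranoside in citrate buffer pH 5.0, 20 min at room temperature, stopped at pH 10; fluorescence 365/440 nm, compounds 0.7 nM–77 uM, AC50 from Hill fits.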

The nature of test [14]: Cell Viability - LYMP2-024 (AID 988).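 Also: plate controls were DMSO only for no effect and 92 µM tetraoctylammonium bromide for full effect; nearly all actives have a fitted effect of over 60% in size.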 The note with it: LYMP2-024 lymphoblastoid cell viability; series mostly up to 92.2 µM. The gist of the method:
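Human lymphoblastoid LYMP2-024 cells (2500/well) rested 5 hr, then treated with compound for 24 hr at 37 C in complete medium. Viability was measured as intracellular ATP by CellTiter-Glo luminescence. AC50 values came from Hill-equation fits.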

Test [15] in a line: Cell Viability - LYMP2-026 (AID 989). Also: % is scaled to controls: 0 for no effect and ±100 for the full control effect; nearly all actives have a fitted effect of over 50% in size. The note with it: LYMP2-026 lymphoblastoid cell viability, qHTS; series mostly up to 92.2 µM. The gist of the method: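 Human lymphoblastoid LYMP2-026 cells, 2500/well, exposed to compound 24 h at 37 C in complete medium. Viability as intracellular ATP by CellTiter-Glo luminescence; AC50 from Hill fits of qHTS concentration-response.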
Test [16] is described as follows: Cell Viability - LYMP1-002 - Assay at 24 hr (AID 993). Also: % is scaled to controls: 0 for no effect and ±100 for the full control effect. The settings on record: LYMP1-002 lymphoblastoid cells viability; series mostly up to 92.2 µM. The gist of the method:
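Human lymphoblastoid LYMP1-002 cells (2500/well) treated 24 h at 37 °C; viability as intracellular ATP by CellTiter-Glo luminescence. Tetraoctylammonium bromide as positive control; AC50 from Hill-equation fits of qHTS concentration-response.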

Test [17] in a line: Cell Viability - LYMP1-002 - Assay at 40 hr (AID 994).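 Also: 0% = DMSO only and full inhibition = 92 µM tetraoctylammonium bromide; nearly all actives have a fitted effect of over 60% in size.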 The settings on record: LYMP1-002 lymphoblastoid cell viability; series mostly up to 92.2 µM. The gist of the method: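 LYMP1-002 human lymphoblastoid cells (2500/well, complete medium) were treated with compounds for 40 hr at 37 C. Intracellular ATP was measured by CellTiter-Glo luminescence, and AC50 values came from Hill-equation fits of concentration-response data; tetraoctylammonium bromide was the positive control.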

The nature of test [18]: qHTS Assay for Identification of Small Molecule Inducers of Hypoxia Response (AID 2120; active = well fitted curve in the direction sought with a large enough effect in the signal ratio, with a control signal flat, not every such curve was filed as active; the % refers to the signal ratio; also: 0% is about no effect). The settings on record: hypoxia response reporter cells, beta-lactamase ratio readout; series mostly up to 104 µM. The gist of the method: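 HRE-bla ME-180 cells in Opti-MEM with 0.5% dialyzed FBS, pre-plated 4-5 h, then compound titration for 17 h at 37 degrees Celsius. CCF4 loaded 2.5 h at room temperature; 460/530 nm ratio gave %Activity and AC50 for induction.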

Setting [19] is: measured here: cell count channel max response.
Setting [20] is: measured here: lipid channel max response.

Eleven compounds from PubChem BioAssay (NCATS) can be followed below.

Where “and” joins values, the source holds several entries; their conditions need not be identical. Identical values can stand only once. Results filed as inconclusive are left out. Calls of active or inactive are those of the source. Unless noted, calls follow the shape of the dose curve; as a rule, active = well fitted curve in the direction sought with a large enough effect; inconclusive = small, poorly fitted or top-dose-only effect, or another doubt; inactive = no such curve, though single readings can be large; an effect the other way counts as inactive or inconclusive.

DNA repair nuclease/redox regulator APEX1 (Homo sapiens), sequence (P27695 whole entry, looked up): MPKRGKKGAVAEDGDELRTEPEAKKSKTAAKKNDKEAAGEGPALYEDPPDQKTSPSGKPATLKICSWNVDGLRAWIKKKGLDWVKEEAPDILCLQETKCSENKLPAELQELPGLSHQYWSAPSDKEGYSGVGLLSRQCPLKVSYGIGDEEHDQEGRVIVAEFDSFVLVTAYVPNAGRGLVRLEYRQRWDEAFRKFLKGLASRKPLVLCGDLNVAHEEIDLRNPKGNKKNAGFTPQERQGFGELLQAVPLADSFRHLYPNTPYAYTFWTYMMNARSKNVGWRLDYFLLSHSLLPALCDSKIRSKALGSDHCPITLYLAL
ATP-dependent DNA helicase Q1 (Homo sapiens), sequence (P46063 whole entry, looked up): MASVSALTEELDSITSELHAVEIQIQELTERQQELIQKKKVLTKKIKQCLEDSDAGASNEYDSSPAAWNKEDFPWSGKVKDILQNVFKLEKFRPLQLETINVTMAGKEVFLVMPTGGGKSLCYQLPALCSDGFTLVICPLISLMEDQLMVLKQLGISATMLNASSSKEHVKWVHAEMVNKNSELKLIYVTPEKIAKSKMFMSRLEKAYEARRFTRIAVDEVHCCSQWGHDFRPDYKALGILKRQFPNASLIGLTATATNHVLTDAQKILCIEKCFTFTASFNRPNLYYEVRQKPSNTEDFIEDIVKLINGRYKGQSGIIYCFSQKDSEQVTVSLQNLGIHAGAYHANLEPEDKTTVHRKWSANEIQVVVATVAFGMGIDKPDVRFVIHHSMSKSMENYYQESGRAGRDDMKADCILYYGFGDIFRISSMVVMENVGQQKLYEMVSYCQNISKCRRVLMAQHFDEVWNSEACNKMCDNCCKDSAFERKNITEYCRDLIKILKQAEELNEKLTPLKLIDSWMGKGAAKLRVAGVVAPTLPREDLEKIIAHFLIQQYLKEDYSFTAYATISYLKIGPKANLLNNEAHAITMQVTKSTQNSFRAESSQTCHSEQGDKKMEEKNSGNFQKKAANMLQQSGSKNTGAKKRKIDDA
Alpha-galactosidase A (Homo sapiens), sequence (P06280 whole entry, looked up): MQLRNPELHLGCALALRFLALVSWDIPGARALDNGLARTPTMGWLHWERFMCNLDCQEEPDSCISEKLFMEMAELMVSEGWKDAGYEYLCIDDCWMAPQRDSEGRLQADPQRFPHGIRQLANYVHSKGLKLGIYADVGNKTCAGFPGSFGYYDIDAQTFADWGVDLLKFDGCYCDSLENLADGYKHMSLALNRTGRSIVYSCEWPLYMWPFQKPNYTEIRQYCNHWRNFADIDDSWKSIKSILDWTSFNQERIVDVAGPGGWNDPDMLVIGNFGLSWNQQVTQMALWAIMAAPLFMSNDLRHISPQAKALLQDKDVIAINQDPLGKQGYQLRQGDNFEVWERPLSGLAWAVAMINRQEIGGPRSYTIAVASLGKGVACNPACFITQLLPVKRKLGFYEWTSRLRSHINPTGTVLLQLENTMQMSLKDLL
Ferritin light chain (Equus caballus), sequence (P02791 2-175 limits assumed): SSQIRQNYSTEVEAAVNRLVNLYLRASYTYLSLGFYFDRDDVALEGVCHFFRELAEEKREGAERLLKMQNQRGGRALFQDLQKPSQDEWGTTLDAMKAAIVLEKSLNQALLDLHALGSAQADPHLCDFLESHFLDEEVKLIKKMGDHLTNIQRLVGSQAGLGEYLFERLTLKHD

With `CCCCN(CCCC)CCCOC(=O)c1ccc(N)cc1`, the activity change, negative = inhibition in test [1] (at 25.7 µM (top of the series)) was -3.3% (inactive); in [1] (at 57.5 µM (top of the series)) it was 6.89% (inactive). For the same compound, the max response in [1] (setting [19]) was -6.51% and -0.907%; in [1] (setting [20]) it was -7.52% and 11.8%.

On to `COc1ccc2c(c1)C(=O)N(CCc1ccc(S(=O)(=O)NC(=O)NC3CCCCC3)cc1)C(=O)C2(C)C`, for which the activity change, negative = inhibition in test [1] (at 25.7 µM (top of the series)) was -1.13% (inactive). The max response in test [1] (setting [19]) was -22.2%; in test [1] (setting [20]), -23.3%.

`C[C@H]1O[C@@H](n2cc(F)c(=O)[nH]c2=O)[C@H](O)[C@@H]1O`: in [1] (at 57.5 µM (top of the series)), the activity change, negative = inhibition was -0.32% (inactive). The values for the max response in test [1] (setting [19]) and in [1] (setting [20]) were 40.7% and 39.7%, respectively. Moreover, the Potency entry in test [2], in test [3], in test [4], in test [5], in test [6] and in test [7] was “inactive” in each case. For the same compound, the Potency entry in test [8], in test [9] and in test [11] was “inactive” in each case. For the same compound, in test [10], the compound was called inactive.

In the case of `CC(C)NC[C@H](O)c1ccc(O)c(O)c1`, the outcome in test [12], in test [13] and in test [10] was inactive. The activity change, negative = inhibition in test [1] (at 25.7 µM (top of the series)) is -3.67% (inactive); in [1] (at 57.5 µM (top of the series)), 0.654% (inactive) and 2.27% (inactive). Also, the max response in [1] (setting [19]) is -12.5% and 0.715% and 18.4%; in [1] (setting [20]), -17.7% and 2.86% and 19.2%. Further, the Potency entry in test [2], in test [3], in test [4], in test [5], in [6] and in [11] was “inactive” each time.

Consider `CN(C)CCCN1c2ccccc2CCc2ccccc21`, for which the compound was classed as inactive in test [12], in [13] and in test [10]. The activity change, negative = inhibition in test [1] (at 25.7 µM (top of the series)) is -3.67% (inactive); in [1] (at 57.5 µM (top of the series)), -1.66% (inactive) and 1.56% (inactive). In addition, the max response in test [1] (setting [19]) was -3.16% and 7.78% and 14.5%; in test [1] (setting [20]), -7.45% and 10.3% and 14.3%. Besides, the Potency result in [2], in test [3] and in [11] was “inactive” in each case.

In the case of `O=C(CCCN1CCN(c2ccccn2)CC1)c1ccc(F)cc1`, the activity change, negative = inhibition is 0.351% (inactive) in [1] (at 25.7 µM (top of the series)) and 15.3% (inactive) in test [1] (at 57.5 µM (top of the series)). For the same compound, the max response in test [1] (setting [19]) was -7.79% and 5.38%; in test [1] (setting [20]), -10.2% and 27.2%.

As for `Cc1ccc(C(C)C)cc2c(C)ccc1-2`, the activity change, negative = inhibition in [1] (at 57.5 µM (top of the series)) is 7.53% (inactive). Further, the figures for the max response in [1] (setting [19]) and in test [1] (setting [20]) were 18.3% and 26.1%, respectively.

Regarding `Cc1cc(CC(=O)O)n(C)c1C(=O)c1ccc(Cl)cc1`, the result in test [14] and in [18] was inactive. Further, the Potency entry in [15], in test [16] and in [17] was “inactive” in each case. Moreover, the activity change, negative = inhibition was -0.167% (inactive) in test [1] (at 25.7 µM (top of the series)) and 7.69% (inactive) in [1] (at 57.5 µM (top of the series)). In addition, the max response in [1] (setting [19]) was -0.357% and 17.9%; in [1] (setting [20]) it was 0.164% and 28.7%.

As to `OCC(O)CN1CCN(c2ccccc2)CC1` (stereo not given), the activity change, negative = inhibition in [1] (at 57.5 µM (top of the series)) is 11.8% (inactive). In addition, the results for the max response in test [1] (setting [19]) and in test [1] (setting [20]) were 18.2% and 35.4%, respectively.

As to `CSc1ccc2c(c1)N(CCC1CCCCN1C)c1ccccc1S2` (stereo not given), in test [1] (at 57.5 µM (top of the series)), the activity change, negative = inhibition is -0.301% (inactive). Moreover, the max response in test [1] (setting [19]) was -6.02%; in [1] (setting [20]) it was -4.98%. Further, the Potency entry in [2], in [3] and in test [11] was “inactive” each time. In addition, the Potency in test [4] is 4.47 µM (active); in [5], 3.98 µM (active); in test [6], 8.91 µM (active); in test [7], 12.6 µM (active); in test [8], 5.01 µM (active); in test [9] it was 8.91 µM (active). Also, the compound was classed as inactive in test [10].

For the compound `CC1=C(/C=C/C(C)=C/C=C/C(C)=C/C(=O)O)C(C)(C)CCC1`, the activity change, negative = inhibition in [1] (at 57.5 µM (top of the series)) is 0.149% (inactive). The max response in test [1] (setting [19]) was -9.37%; in [1] (setting [20]) it was -7.9%. Further, the Potency entry in [2], in [3], in test [6], in test [7] and in [11] was “inactive” each time. In addition, the Potency in [4] and in test [8] was 14.1 µM (active) in each case.
